From PubChem BioAssay (EPA / NIEHS) come the findings set out here.

Active and inactive are the calls of the source. The calls were made as follows: active = hit-call score of the fitted dose curve at least 0.9, where 1 is the maximum; inactive = score below 0.9.

Conditions in all cases: mRNA level, 48 h; actives raise or lower the signal
Read-out in assay [1]: Glutathione S-Transferase (GSTA2), GSTA2 (gene 2939)
The assay is described as follows: LTEA_HepaRG_GSTA2: Life Technologies and Expression Analysis (LTEA) Assay for Glutathione S-Transferase (GSTA2) using HepaRG (AID 2283497). The gist of the method: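 Differentiated human HepaRG cells were exposed in duplicate for 48 h in serum-free induction medium, 8 points from 100 uM top in half-log steps, 0.5% DMSO. GSTA2 mRNA was measured by TaqMan qRT-PCR, normalized to ACTB, GAPDH and POLR2A; bidirectional fit versus DMSO.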

Read-out in assay [2]: Glutamate-cysteine ligase catalytic (GCLC), GCLC (gene 2729)
The assay is described as follows: LTEA_HepaRG_GCLC: Life Technologies and Expression Analysis (LTEA) Assay for Glutamate-cysteine ligase catalytic (GCLC) using HepaRG (AID 2283498). The gist of the method: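 Differentiated HepaRG cells exposed 48 h in serum-free induction medium, eight-point half-log series topping at 100 uM in 0.5% DMSO, duplicates. GCLC mRNA by qRT-PCR normalized to ACTB, GAPDH and POLR2A, fitted bidirectionally versus DMSO.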

Read-out in assay [3]: growth arrest and DNA damage 45 (GADD45G), GADD45G (gene 10912)
The experiment in a line: LTEA_HepaRG_GADD45G: Life Technologies and Expression Analysis (LTEA) Assay for growth arrest and DNA damage 45 (GADD45G) using HepaRG (AID 2283499). The method, boiled down: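 Differentiated human HepaRG cells, 48 h post-plating, exposed 48 h in serum-free induction medium to 8 half-log concentrations (top 100 uM, 0.5% DMSO) in duplicate. GADD45G mRNA measured by Fluidigm TaqMan qRT-PCR, normalized to ACTB, GAPDH, POLR2A; bidirectional fit versus DMSO.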

Read-out in assay [4]: Glutamate-cysteine ligase regulatory (GCLM), GCLM (gene 2730)
The experiment in a line: LTEA_HepaRG_GCLM: Life Technologies and Expression Analysis (LTEA) Assay for Glutamate-cysteine ligase regulatory (GCLM) using HepaRG (AID 2283500). The gist of the method:
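Differentiated HepaRG cells exposed 48 h in serum-free induction medium to eight half-log concentrations up to 100 uM (0.5% DMSO). GCLM mRNA by TaqMan qRT-PCR, normalized to ACTB, GAPDH and POLR2A; bidirectional fit versus DMSO.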

Read-out in assay [5]: Glutathione S-transferase M3 (GSTM3), GSTM3 (gene 2947)
The assay is described as follows: LTEA_HepaRG_GSTM3: Life Technologies and Expression Analysis (LTEA) Assay for Glutathione S-transferase M3 (GSTM3) using HepaRG (AID 2283501). The method, boiled down: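 Differentiated human HepaRG cells were exposed in duplicate for 48 h in serum-free induction medium, 8 points from 100 uM top in half-log steps, 0.5% DMSO. GSTM3 mRNA was measured by TaqMan qRT-PCR, normalized to ACTB, GAPDH and POLR2A; bidirectional fit versus DMSO.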

Read-out in assay [6]: Heat shock 70 kDa protein 1 (HSPA1A), gene 3303
The experiment in a line: LTEA_HepaRG_HSPA1A: Life Technologies and Expression Analysis (LTEA) Assay for Heat shock 70 kDa protein 1 (HSPA1A) using HepaRG (AID 2283502). The method, boiled down: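 Human HepaRG cells in serum-free induction medium were exposed in duplicate for 48 h to 8 half-log concentrations, highest 100 uM, in 0.5% DMSO. HSPA1A mRNA read by TaqMan qRT-PCR, normalized to ACTB, GAPDH, POLR2A, fitted bidirectionally against DMSO.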

Read-out in assay [7]: Hypoxia-inducible factor 1-alpha (Homo sapiens) (UniProt Q16665)
The experiment in a line: LTEA_HepaRG_HIF1A: Life Technologies and Expression Analysis (LTEA) Assay for Hypoxia-inducible factor 1 (HIF1A) Trancription factor using HepaRG (AID 2283503). The method, boiled down: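 Differentiated HepaRG cells in serum-free induction medium exposed 48 h, in duplicate, to 8-point half-log series from 100 uM in 0.5% DMSO. HIF1A mRNA measured by TaqMan qRT-PCR, normalized to ACTB/GAPDH/POLR2A, fitted bidirectionally versus DMSO.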

Read-out in assay [8]: 3-Hydroxy-3-Methylglutaryl-CoA Synthase 2 (HMGCS2), HMGCS2 (gene 3158)
The experiment in a line: LTEA_HepaRG_HMGCS2: Life Technologies and Expression Analysis (LTEA) Assay for 3-Hydroxy-3-Methylglutaryl-CoA Synthase 2 (HMGCS2) using HepaRG (AID 2283504). The method, boiled down:
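Human HepaRG cells in serum-free induction medium were exposed in duplicate for 48 h to 8-point half-log series from 100 uM top in 0.5% DMSO. HMGCS2 mRNA measured by TaqMan qRT-PCR, normalised to ACTB, GAPDH, POLR2A; bidirectional fit versus DMSO.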

Read-out in the next assay: HGF (gene 3082)
The experiment in a line: LTEA_HepaRG_HGF: Life Technologies and Expression Analysis (LTEA) Assay for Hepatocyte Growth Facto (HGF) using HepaRG (AID 2283505). The gist of the method:
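Differentiated HepaRG cells in serum-free induction medium exposed 48 h in duplicate, 8 half-log concentrations from 100 uM in 0.5% DMSO. HGF mRNA by qRT-PCR, normalised to ACTB, GAPDH, POLR2A; bidirectional fitting.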

Read-out in assay [9]: Insulin Like Growth Factor 1 (IGF1), IGF1 (gene 3479)
The experiment in a line: LTEA_HepaRG_IGF1: Life Technologies and Expression Analysis (LTEA) Assay for Insulin Like Growth Factor 1 (IGF1) using HepaRG (AID 2283506). The method, boiled down:
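Differentiated HepaRG cells in serum-free induction medium, exposed 48 h in duplicate to 8 half-log concentrations up to 100 uM in 0.5% DMSO. IGF1 mRNA by Fluidigm qRT-PCR, normalised to ACTB, GAPDH and POLR2A.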

Read-out in assay [10]: Intercellular Adhesion Molecule 1 (ICAM1), ICAM1 (gene 3383)
The assay is described as follows: LTEA_HepaRG_ICAM1: Life Technologies and Expression Analysis (LTEA) Assay for Intercellular Adhesion Molecule 1 (ICAM1) using HepaRG (AID 2283507). The method, boiled down:
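Differentiated human HepaRG cells in serum-free induction medium exposed 48 h in duplicate to 8 half-log concentrations (top 100 uM, 0.5% DMSO). ICAM1 mRNA quantified by TaqMan qRT-PCR, normalized to ACTB, GAPDH and POLR2A; bidirectional fitting versus DMSO.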

Read-out in assay [11]: Insulin-like growth factor-binding protein 1 (IGFBP1), IGFBP1 (gene 3484)
The assay is described as follows: LTEA_HepaRG_IGFBP1: Life Technologies and Expression Analysis (LTEA) Assay for Insulin-like growth factor-binding protein 1 (IGFBP1) using HepaRG (AID 2283508). The gist of the method: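 HepaRG cells, plated 48 h then switched to serum-free induction medium, exposed in duplicate for 48 h to 8-point half-log series from 100 uM in 0.5% DMSO. mRNA measured by qRT-PCR, normalized to ACTB/GAPDH/POLR2A; bidirectional fit versus DMSO.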

Read-out in assay [12]: Interleukin 6 (IL6), IL6 (gene 3569)
The assay is described as follows: LTEA_HepaRG_IL6: Life Technologies and Expression Analysis (LTEA) Assay for Interleukin 6 (IL6) using HepaRG (AID 2283509). The method, boiled down:
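HepaRG cells exposed in duplicate for 48 h to eight half-log concentrations, top 100 uM, in 0.5% DMSO serum-free induction medium. mRNA measured by qRT-PCR, normalized to ACTB, GAPDH and POLR2A. Bidirectional fit versus DMSO.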

Read-out in assay [13]: Interleukin 6 Receptor (IL6R), IL6R (gene 3570)
The assay is described as follows: LTEA_HepaRG_IL6R: Life Technologies and Expression Analysis (LTEA) Assay for Interleukin 6 Receptor (IL6R) using HepaRG (AID 2283510). The method, boiled down:
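Differentiated HepaRG cells, plated 48 h, then exposed in duplicate for 48 h in serum-free induction medium to 8 half-log concentrations (top 100 uM, 0.5% DMSO). IL6R mRNA measured by TaqMan qRT-PCR, normalized to ACTB/GAPDH/POLR2A; bidirectional fit vs DMSO.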

Read-out in assay [14]: Potassium channel subfamily K member 1 (KCNK1), KCNK1 (gene 3775)
The assay is described as follows: LTEA_HepaRG_KCNK1: Life Technologies and Expression Analysis (LTEA) Assay for Potassium channel subfamily K member 1 (KCNK1) using HepaRG (AID 2283511). The gist of the method:
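Differentiated HepaRG cells, 48 h exposure in serum-free induction medium with 0.5% DMSO; 8 concentrations, half-log from 100 uM, duplicate. KCNK1 mRNA by qRT-PCR, normalized to ACTB, GAPDH, POLR2A; bidirectional fit vs DMSO.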

Read-out in assay [15]: Keratin 19 (KRT19), KRT19 (gene 3880)
The experiment in a line: LTEA_HepaRG_KRT19: Life Technologies and Expression Analysis (LTEA) Assay for Keratin 19 (KRT19) using HepaRG (AID 2283512). The gist of the method: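 Differentiated HepaRG cells in serum-free induction medium, exposed 48 h in duplicate to 8 half-log concentrations up to 100 uM in 0.5% DMSO. KRT19 mRNA by qRT-PCR, normalized to ACTB, GAPDH, POLR2A; bidirectional fit vs DMSO.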

Read-out in assay [16]: JUN Transcription Factor, JUN (gene 3725)
The experiment in a line: LTEA_HepaRG_JUN: Life Technologies and Expression Analysis (LTEA) Assay for JUN Transcription Factor using HepaRG (AID 2283513). The gist of the method: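 HepaRG cells, 48 h post-plating, exposed 48 h in serum-free induction medium to 8-point half-log series (top 100 uM, 0.5% DMSO), duplicate; mRNA by qRT-PCR (TaqMan, Fluidigm), normalized to ACTB/GAPDH/POLR2A; bidirectional fit vs DMSO.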

Read-out in assay [17]: Lipase C (LIPC), LIPC (gene 3990)
The assay is described as follows: LTEA_HepaRG_LIPC: Life Technologies and Expression Analysis (LTEA) Assay for Lipase C (LIPC) using HepaRG (AID 2283514). The method, boiled down: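 HepaRG cells, 48 h after plating, treated in duplicate for 48 h in serum-free induction medium over 8 half-log concentrations from 100 uM, 0.5% DMSO. LIPC mRNA by TaqMan qRT-PCR normalized to ACTB/GAPDH/POLR2A; bidirectional fit versus DMSO.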

Read-out in assay [18]: Lipoprotein lipase (LPL), LPL (gene 4023)
The experiment in a line: LTEA_HepaRG_LPL: Life Technologies and Expression Analysis (LTEA) Assay for Lipoprotein lipase (LPL) using HepaRG (AID 2283515). The method, boiled down: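 Differentiated HepaRG cells, plated 48 h, then exposed 48 h in serum-free induction medium to 8 concentrations (top 100 uM, half-log steps) in 0.5% DMSO, duplicate. LPL mRNA measured by qRT-PCR, normalized to ACTB, GAPDH and POLR2A.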

Hypoxia-inducible factor 1-alpha (Homo sapiens), sequence (Q16665 whole entry, looked up): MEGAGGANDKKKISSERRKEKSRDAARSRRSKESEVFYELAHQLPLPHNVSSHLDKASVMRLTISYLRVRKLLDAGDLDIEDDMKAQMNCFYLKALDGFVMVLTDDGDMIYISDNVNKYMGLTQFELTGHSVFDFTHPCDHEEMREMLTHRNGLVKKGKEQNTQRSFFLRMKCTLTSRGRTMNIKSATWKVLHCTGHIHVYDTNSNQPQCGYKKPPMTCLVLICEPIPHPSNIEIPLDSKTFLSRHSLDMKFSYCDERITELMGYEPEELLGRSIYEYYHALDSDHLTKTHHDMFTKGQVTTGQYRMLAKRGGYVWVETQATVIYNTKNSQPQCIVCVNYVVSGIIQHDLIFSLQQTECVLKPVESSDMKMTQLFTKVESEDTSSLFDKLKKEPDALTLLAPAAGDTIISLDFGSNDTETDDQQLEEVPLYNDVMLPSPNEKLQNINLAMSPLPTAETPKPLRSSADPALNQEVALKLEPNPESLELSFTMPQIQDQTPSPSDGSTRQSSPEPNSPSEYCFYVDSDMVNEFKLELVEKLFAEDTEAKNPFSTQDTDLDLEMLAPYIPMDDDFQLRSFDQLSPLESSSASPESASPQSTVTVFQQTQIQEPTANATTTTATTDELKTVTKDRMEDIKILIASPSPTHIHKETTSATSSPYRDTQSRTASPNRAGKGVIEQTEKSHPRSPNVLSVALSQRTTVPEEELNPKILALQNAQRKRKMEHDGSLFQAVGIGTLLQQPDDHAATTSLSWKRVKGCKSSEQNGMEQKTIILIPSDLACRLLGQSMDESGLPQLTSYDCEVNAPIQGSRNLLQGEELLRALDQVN

As to `Cc1ccccc1Cl`, the call in [1], in [2], in assay [3], in assay [4], in assay [5] and in assay [6] was inactive. The outcome (in assay [7]; in assay [8]; with HGF (gene 3082); in assay [9]; in assay [10]; in [11]) was inactive. Besides, the compound was classed as inactive in [12], in assay [13], in assay [14], in [15], in [16] and in assay [17]. Moreover, in assay [18], the compound was called inactive.

`CC(=O)OC/C=C(\C)CCC=C(C)C`: the compound was classed as inactive in assay [1], in assay [2], in [3], in assay [4], in [5] and in assay [6]. In addition, the call (in assay [7]; in assay [8]; with HGF (gene 3082); in assay [9]; in assay [10]; in [11]) was inactive. The outcome in [12], in [13], in assay [14], in [15], in assay [16] and in assay [17] was inactive. Also, in [18], the compound was called inactive.

`NCCO`: the outcome in [1], in assay [2], in assay [3], in [4], in assay [5] and in assay [6] was inactive. The compound was called inactive (in assay [7]; in assay [8]; with HGF (gene 3082); in assay [9]; in assay [11]; in assay [12]). The outcome in assay [13], in assay [14], in assay [15], in [16], in assay [17] and in [18] was inactive.

The term AC50 denotes the midpoint of the concentration-response curve, whichever way the signal moves. Take `O=C(O)Cc1ccccc1Nc1c(Cl)cccc1Cl`: the compound was classed as inactive in assay [1], in assay [2], in assay [3], in [4], in assay [5] and in assay [6]. Also, the compound was called inactive (in [7]; in assay [8]; with HGF (gene 3082); in assay [10]; in assay [11]; in [12]). In addition, the result in assay [13], in [14], in assay [15], in assay [16], in assay [17] and in assay [18] was inactive. Also, the concentration at half-maximal activity (AC50) in [9] is 16.5 µM (active).
